According to the supplement of paper PMC6555819:

What follows are sequences tested on LXRa homodimer (NR concentration 270 nM) (assay: PBM binding z-score (relative to random genomic background probes); higher = stronger binding; sequences stand for … in GC…GCGATTGACAGCGTAGAATGAAGG).
Summary of the method: (§1)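 Binding z-scores take random background probes as their reference. They come from custom Agilent 4×180K protein-binding microarrays incubated 1 h with ligand-free nuclear receptor dimers, with antibodies against each partner (one per run) detecting binding. Scanned fluorescence was regression-normalized.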

| Sequence | PBM binding z-score |
| --- | --- |
| CGAACTAGGTCACTGACAGGACAGTGAATAGTAA | -0.0136 |
| CATACAGGGTCAGCTAGGCCCGAGTAGGGACGGC | -0.329 |
| AGAATGAGGTTACCAAAGCTCAGGGAAACGCTTG | -0.0854 |
| ATCTCTAGGTAAAGTTCAGTGACAGATCGATAGA | 1.97 |
| TCGGGTAGGTTACCAATGGGGCATTCAGCTTTCT | 0.192 |
| TAGCCTAGGTCATTCAGGGGCCAGTAGAGAAAGC | 0.592 |
| ATCGAAAGGTCTTGAGGTGAGTATACAGAAAGGC | -0.36 |
| AGGATGAGGTTAAGATCAGGGAAACAGAATACAT | 0.0836 |
| CCTCGGAGGACAACAGGAGGGCAGAGCTGCCAGA | -0.39 |
| TCTGCTAGCTCAGTTGGTCAGCTAACGAGCTGCC | -1.01 |
| TCTAGTTGGTCAGAGGTCACACACTCGAAATGCG | 3.21 |
| GCATATAAGTAATACAAGGTGAAAGTCCGATTGT | 0.499 |
| TTAGCAAGGTGAAAGGTCGTTGATGCACGCCTTG | -0.037 |
| AGCCAAAGTTCAGGACGAGGTAACGTAAAGCACG | 1.39 |
| AGAACGAGGGCATGCTGAGTTGATAGCAGAGTAG | -0.52 |
| ACTATTAATTGAGACGAGGGCAACCGATAGGTTG | 0.685 |
| CTCGAATGGTCGGTTGAGGTGAGTATACGGATAA | -0.272 |
| GCGACTGGGGCAAAGCAGGTTACCATAAGGTTGG | -0.593 |

Each sequence was assayed on LXRb:RXRa (NR concentration 270 nM, RXRa partner concentration 90 nM) in the same assay as above.
Summary of the method: as §1

| Sequence | PBM binding z-score |
| --- | --- |
| TCATATAGGCAAAAGGTGAAAGTCGGTGTGGTAA | 1.6 |
| ATATGTAGGTTAGCTGGGGTCATTCAGACTAGGC | 4.75 |
| GCAACGAGGGCAAAGTTGATAGCATCTGTCGACG | 0.805 |
| CCTTACGGGTCGCTCCAGGTTATAGCATCGGAGT | 0.57 |
| ATGTCTAGGTAAGACTCAGTTCAGTGAAGAACGC | -0.259 |
| GATTCAGGGTCAAGGCCAGAGTACGCGTATTGAT | 4.43 |
| CGTCAAAGCTCAAGGTAACGTAACAGAAAGCAGC | -0.335 |
| CCTATTAGTTGACCACAAGGGCAACCGAAGCTCG | 0.591 |
| ATATGTAGCTTAGCTGGGGTCATTCAGACTAGGC | 4.21 |
| CTACCAAGGTGAACAAGCTCGTTGATTACTATTC | 0.479 |
| CTCGAAAGGTCGTGCTCAGGTGACTATACCAAAC | 3.69 |
| CGAACTAGGTCAAGAACAGTGAATCTCCGCACGC | 1.35 |
| ACTATTAGGTGACTTAGGGCAACCGATACGACGC | 0.142 |
| TAGCCTAGGTCAAGGGCCAGTATACCACGCGAAC | 2.2 |
| ACTTACGGGTCAACGAGGTTATTGCACGCGTATA | 4.44 |
| CGTCAAAGTTCAAGGTAACGTTACAGAAAGCAGC | 3.64 |
| CAATCTAGGTCACCGGAAGGTCAAAGTCCGCATG | 5.42 |
| CCGAGTGGGGCAAAGGTTACCATACTCAGTACGA | 2.37 |
| AATAGAGGGTCACTAGGCCAGAGTAGGTACGAAT | 2.81 |
| ACCTCTAGGTAACCAAGTTCAGTGAATGCCGAAC | 0.37 |

| Sequence | PBM binding z-score |
| --- | --- |
| CGTCAAAGTTCAAGGTAACGTGACAGAAAGCAGC | 3.27 |
| TCTCGGAGGACACGAAGGTCAGAGCTTTCCAGAG | 0.923 |
| CGAACTAGGTCACTGACAGGACAGTGAATAGTAA | 1.64 |
| CATACAGGGTCAGCTAGGCCCGAGTAGGGACGGC | 1.95 |
| AGAATGAGGTTACCAAAGCTCAGGGAAACGCTTG | 1.96 |
| ATCTCTAGGTAAAGTTCAGTGACAGATCGATAGA | 1.27 |
| TCGGGTAGGTTACCAATGGGGCATTCAGCTTTCT | 1.61 |
| TAGCCTAGGTCATTCAGGGGCCAGTAGAGAAAGC | 3.1 |
| ATCGAAAGGTCTTGAGGTGAGTATACAGAAAGGC | 0.394 |
| AGGATGAGGTTAAGATCAGGGAAACAGAATACAT | 2.16 |
| CCTCGGAGGACAACAGGAGGGCAGAGCTGCCAGA | -0.91 |
| TCTGCTAGCTCAGTTGGTCAGCTAACGAGCTGCC | -1.04 |
| TCTAGTTGGTCAGAGGTCACACACTCGAAATGCG | 4.9 |
| GCATATAAGTAATACAAGGTGAAAGTCCGATTGT | 0.331 |
| TTAGCAAGGTGAAAGGTCGTTGATGCACGCCTTG | 2.47 |
| AGCCAAAGTTCAGGACGAGGTAACGTAAAGCACG | 1.94 |
| AGAACGAGGGCATGCTGAGTTGATAGCAGAGTAG | -0.164 |
| ACTATTAATTGAGACGAGGGCAACCGATAGGTTG | 0.313 |
| CTCGAATGGTCGGTTGAGGTGAGTATACGGATAA | -0.377 |
| GCGACTGGGGCAAAGCAGGTTACCATAAGGTTGG | 0.0291 |
